Screening data (PubChem BioAssay)
FLuc counter: inhibits or activates purified firefly luciferase, miR-21 counter-screen; P08659; purified FLuc, Km substrates, luminescence inhibition; Potency, µM (top dose mostly 57.5 µM), without a hit: at the highest dose activity change, negative = inhibition, hits mostly inhibitors; actives 6.9% (n = 360,000); AID 588342;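 also: plate controls were vehicle for no effect and reference inhibitor for full effect; nearly all actives have a fitted effect of over 55% in size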
Target sequence (P08659 whole entry, looked up): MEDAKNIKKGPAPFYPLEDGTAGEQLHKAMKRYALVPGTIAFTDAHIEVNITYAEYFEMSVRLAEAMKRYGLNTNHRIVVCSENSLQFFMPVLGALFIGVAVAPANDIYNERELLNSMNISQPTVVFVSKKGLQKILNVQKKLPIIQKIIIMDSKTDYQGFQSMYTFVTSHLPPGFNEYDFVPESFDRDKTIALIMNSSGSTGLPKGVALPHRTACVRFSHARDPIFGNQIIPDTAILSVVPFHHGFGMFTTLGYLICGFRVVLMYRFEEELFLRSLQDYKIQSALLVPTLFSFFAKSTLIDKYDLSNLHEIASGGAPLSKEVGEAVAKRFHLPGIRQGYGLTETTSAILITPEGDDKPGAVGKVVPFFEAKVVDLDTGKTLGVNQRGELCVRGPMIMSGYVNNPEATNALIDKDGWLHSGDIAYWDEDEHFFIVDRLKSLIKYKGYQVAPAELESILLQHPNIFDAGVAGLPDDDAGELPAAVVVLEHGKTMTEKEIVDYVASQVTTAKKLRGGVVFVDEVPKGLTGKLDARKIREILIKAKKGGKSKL
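Purified P. pyralis luciferase, 10 nM final, with Km-level 10 uM D-luciferin and 10 uM ATP in 50 mM Tris acetate pH 7.5, 10 mM Mg acetate, 0.01% Tween-20, 0.05% BSA; 6-point qHTS titration about 60 µM downward; luminescence read.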
NPC1 prom act: NPC1 promoter activation | Potency, µM (series often up to 9.22 µM), for the others: at the top dose activation, actives largely listed as activators | Huh7 NPC1 promoter luciferase reporter, 24 h | actives 2.4% (n = 320,000) | AID 485313; also: % of control where 0% means no effect; nearly all actives have a fitted effect of over 60% in size
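Stable NPC1-promoter luciferase Huh7 line; cpd (DMSO) 24 h, 37 °C, 5% CO2; Amplite luciferase reagent 10 min RT; luminescence readout. qHTS format.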
SMN2 splice up: SMN2 splice variant enhancement | actives 2.8% (n = 210,000) | HEK293 SMN2-luciferase splicing reporter, luminescence, 30-36 h | Potency, µM (series often up to 46.1 µM), for inactives: top-dose activity change, positive = activation, most hits filed as activators | AID 1458; also: % of control where 0% means no effect; nearly all actives have a fitted effect of over 55% in size
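HEK293 cells carry an SMN2 […]–luciferase reporter in which exon 7 inclusion puts luciferase in frame. Cells were plated 10-12 h before compound addition, then incubated 30-36 h at 37C. ONE-Glo luminescence was read; sodium butyrate at 4.5 mM final served as control.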
ELG1 genotox: genotoxicity induction in ELG1-luciferase HEK293T cells; HEK293T ELG1-luciferase reporter, luminescence, 16 h; Potency, µM (highest dose often 46 µM), inactives show at the top dose activity change, positive = activation, most hits filed as activators; actives 1.3% (n = 330,000); also: % of control where 0% means no effect; nearly all actives have a fitted effect of over 60% in size
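Genotoxicity was scored as increased ELG1-luciferase reporter signal, measured by ONE-Glo luminescence (30 min, room temperature). Compound or vehicle exposure of the HEK293T reporter cells lasted 16 hr at 37°C.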
Rab9 promoter act: activators of Rab9 promoter; Huh7 Rab9 promoter-luciferase reporter, luminescence, 24 h; Potency, µM (series often up to 9.22 µM), for the others: at the highest dose activation, negative = inhibition, usual class: activators; actives 2.8% (n = 320,000); AID 485297; also: % of control where 0% means no effect; nearly all actives have a fitted effect of over 60% in size
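Promoter activation is measured as luciferase luminescence in Huh7 cells stably transfected with a Rab9 promoter–luciferase construct, following 24 h compound exposure at 37 °C and 10 min reagent incubation at ambient temperature.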
ELG1 DNA repair: blocks ELG1-dependent DNA repair in HEK293T cells; HEK293T ELG1-luciferase reporter, luminescence, 16 h; DNA damage induced by 5-fluorouridine; Potency, µM (series often up to 46.1 µM), for the others: top-dose activity change, negative = inhibition, usual class: inhibitors; actives 2.3% (n = 330,000); also: % is scaled to controls: 0 for no effect and ±100 for the full control effect; nearly all actives have a fitted effect of over 55% in size
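Quantitative HTS, concentration-response format. 2,000 cells/well co-treated with 5-fluorouridine and compound, 16 hr in 5% CO2 at 37 °C; ONE-Glo luminescence read after 30 min.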
* = called active by the depositor; ? = inconclusive; nt = not tested or not shown; [ ] = another dose, or the depositor's remark. Only some compounds are listed: those with a hit (about 9.3% of all), similar ones and a draw of the others. Calls follow the shape of the dose curve; as a rule, active = well fitted curve in the direction sought with a large enough effect; inconclusive = small, poorly fitted or top-dose-only effect, or another doubt; inactive = no such curve, though single readings can be large; an effect the other way counts as inactive or inconclusive. Potency is read from the fitted curve at half-maximal effect.

SMILES	FLuc counter	NPC1 prom act	SMN2 splice up	ELG1 genotox	Rab9 promoter act	ELG1 DNA repair
O=C(COC(=O)Cc1n[nH]c(=O)c2ccccc12)NNC(=O)c1ccc(Cl)cc1	1%	5%	nt	1%	1%	-1%
COc1ccc(N=Cc2sc(O)c3ccccc23)cc1	3.8µM*	?	2.8µM*	16%	1.6µM*	?
Cc1ccc2nc(-c3ccncc3)[nH]c2c1	8.5µM*	2.2µM*	nt	12µM*	?	?
Cn1c(=O)c2c(nc(N3CCOCC3)n2Cc2ccccc2F)n(C)c1=O	-2%	nt	17%	nt	nt	nt
COc1cc(OC)c(NC(=O)c2noc3c2CSc2ccccc2-3)cc1Cl	-9%	nt	nt	nt	nt	nt
O=C(Nc1ccn(-c2ccccc2)n1)c1ccccc1Br	?	?	16µM*	?	27%	?
CCc1cc2c(=O)n(CC(C)C)cnc2s1	?	?	14µM*	-1%	?	?
CCCCCC(=O)Oc1cccc(N2C(=O)C3CCCCC3C2=O)c1 (configuration not stated)	-1%	-6%	14%	6%	-2%	10%
Cn1ccc(C(=O)Nc2ccc3c(c2)OCCO3)n1	?	0.89µM*	nt	5.8µM*	0.71µM*	?
CC(=O)N(Cc1cccnc1)c1cccc(-c2nc3ccccc3s2)c1	-15%	3%	nt	2%	-17%	?
Cc1ccc(C(=O)Nc2cccc(C(=O)O)c2)cc1S(=O)(=O)N1CCCC1	0.095µM*	nt	11µM*	nt	nt	nt
CCCCNC(=O)CSc1nc(N)c(C(=O)Nc2ccc(OC)cc2)s1	17µM*	26%	nt	10%	28%	10%
CCc1ccc(-c2csc(NC(=O)C3=COCCO3)n2)cc1	8.5µM*	0.89µM*	nt	?	0.79µM*	?
CCCCOc1ccc(-c2nnn(CC(=O)NCc3ccco3)n2)cc1	?	20%	?	?	?	?
CCOc1ccccc1C(=O)Nc1ccc2nc3n(c(=O)c2c1)CCCCC3	15µM*	-7%	nt	-1%	5%	-26%
N#Cc1c(N2C(=O)Nc3ccccc3N2O)sc2c1CCCCCC2	?	9%	18%	-3%	1%	?
COc1ccc(NC(=O)/C(C#N)=C/c2ccc[nH]2)c(OC)c1	-2%	3.2µM*	nt	14%	?	4%
COc1cc(NC(=O)Cn2c(=O)nc(-c3ccccc3F)c3cc(Cl)ccc32)cc(OC)c1	-11%	nt	nt	nt	nt	nt
O=C(NNS(=O)(=O)c1ccccc1F)c1cc(-c2ccccc2)n[nH]1	-14%	6%	nt	-12%	-1%	4%
Cc1ccc(C(=O)COC(=O)c2n[nH]c(=O)c3ccccc23)cc1	6µM*	-3%	5%	0%	2%	1%
CCN(CC(=O)Nc1ccccc1C(F)(F)F)C(=O)CCc1c(C)[nH]c(=O)c(C#N)c1C	2%	-2%	nt	7%	8%	?
CSc1nnc2c(n1)c(C)nn2-c1cccc(C)c1	13µM*	3%	14%	1%	-5%	?
Cc1ccc(NC(=S)NNC(=O)c2ccco2)cc1	?	-1%	11µM*	1%	?	?
COCCCNC(=S)NNC(=O)c1ccc2c(c1)OCO2	0%	28%	-2%	1%	13%	?
CCOc1ccccc1NC(=O)C(NCCc1ccc(OC)cc1)c1ccccc1 (configuration not stated)	27µM*	1%	nt	-8%	-4%	?
SMILES	FLuc counter	NPC1 prom act	SMN2 splice up	ELG1 genotox	Rab9 promoter act	ELG1 DNA repair
Cc1ccc(Nc2ncnc3sc(C)c(C)c23)cc1	21µM*	0%	?	?	29%	?
CCc1nnc(NC(=O)c2ccc3c(=O)n4c(nc3c2)CCCCC4)s1	27µM*	13%	nt	6%	27%	?
Cc1cc(C)c(N=Cc2c(O)n(-c3nccs3)c(=O)c3ccccc23)c(C)c1	-2%	0%	-14%	-5%	-4%	?
CCOC(=O)c1ccccc1NC(=O)Cc1sc(-c2cccnc2)nc1-c1ccc(C)cc1	2%	-1%	-15%	-11%	-7%	?
CN(C(=O)Nc1cn(C)c(=O)c2ccccc12)c1ccccc1	-1%	nt	nt	nt	nt	nt
COc1ccc(CN(Cc2ccco2)C(=O)c2ccccc2F)cc1	-2%	nt	-1%	nt	nt	nt
COc1ccc(NC2=Nc3ccccc3N3C2=Nc2c(c(C)nn2-c2ccc(C)cc2)C3c2cccnc2)cc1 (configuration not stated)	6%	1%	-19%	3%	3%	7%
O=C(CN1CCN(Cc2ccc3c(c2)OCO3)CC1)Nc1cc(S(=O)(=O)N2CCCC2)ccc1Cl	-1%	-23%	-58%	-1%	-21%	?
Cc1ccnc(NC(=O)c2ccc(C(=O)c3ccccc3)cc2)c1	0.95µM*	3.5µM*	nt	?	2µM*	?
CCc1cc2c(=O)n(CC(=O)NCCc3ccc(OC)c(OC)c3)cnc2s1	-2%	-1%	16%	-2%	-4%	-4%
COc1ccc(OC)c(NC(=O)c2cccnc2)c1	-4%	-5%	nt	3%	-1%	11%
COC(=O)[C@@]1(C)CCC[C@@]2(C)c3ccc(O)c(C(C)C)c3CCC21 (some centres not stated)	nt	nt	-33%	nt	nt	nt
CCC(=O)Nc1ccc(NC(=O)c2ccccc2Cl)nc1	?	13%	?	?	26%	?
COc1ccc2nc(-c3ccccc3)cc(C(=O)OCC(=O)N3CCCCC3)c2c1	21µM*	-3%	nt	-8%	-1%	?
Nc1cccc(C(=O)Nc2ccc3nc(-c4cccnc4)[nH]c3c2)c1	?	-2%	-2%	0%	0%	-3%
O=c1cc(-c2ccccc2)nc2cc(-c3ccc(F)cc3)[nH]n12	?	nt	10%	nt	nt	nt
O=C(NNc1ccccc1)Nc1ccccc1F	19µM*	1%	nt	4%	-5%	4%
COC(=O)c1sc(NC(=O)COc2ccc(C)cc2)nc1C	17µM*	-1%	6%	6%	11%	5%
COC(=O)c1sc(Nc2ccccc2)nc1C	19µM*	?	24%	?	?	?
CCc1ccc(C2CC(c3ccco3)=NN2S(C)(=O)=O)cc1 (configuration not stated)	1.3µM*	0.45µM*	0.5µM*	?	0.32µM*	?
